Assay [1] is described as follows: qHTS assay to identify small molecule antagonists of the thyroid receptor (TR) signaling pathway - cell viability counter screen (AID 743064). Also: nearly all actives have a fitted effect of over 50% in size. Also: potency is read from the fitted curve at half-maximal effect. Put shortly: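 Fluorescence from CellTiter-Fluor, added after 23.5 h exposure at 37 °C, reported viability of GH3.TRE-Luc cells co-treated with compound and 1 nM T3. Measured in the same wells as the luciferase TR readout.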
(In general: qHTS replaces the single test concentration by a dilution series.)

Assay [2] in a line: qHTS assay to identify small molecule antagonists of the thyroid receptor (TR) signaling pathway (AID 743065). Also: potency is read from the fitted curve at half-maximal effect; nearly all actives have a fitted effect of over 55% in size. The gist of the method:
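GH3.TRE-Luc rat pituitary cells carrying two TR response elements driving luciferase were plated for 4 h, given compound plus 1 nM T3 (final), and incubated 23.5 h at 37 C. ONE-Glo luminescence measured reporter inhibition; CellTiter-Fluor fluorescence tracked cytotoxicity.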

A short description of assay [3]: qHTS assay to identify small molecule antagonists of the estrogen receptor alpha (ER-alpha) signaling pathway - cell viability counter screen (AID 743074; calls by dose curve; also: nearly all actives have a fitted effect of over 45% in size; also: potency is read from the fitted curve at half-maximal effect).
Assay [4] addresses Estrogen receptor (Homo sapiens) (UniProt P03372). In words: qHTS assay to identify small molecule agonists of the estrogen receptor alpha (ER-alpha) signaling pathway (AID 743075; calls by dose curve).
Assay [5] is described as follows: qHTS assay to identify small molecule antagonists of the estrogen receptor alpha (ER-alpha) signaling pathway using the BG1 cell line (AID 743080; calls by dose curve;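 also: BG1 cells stimulated with 17beta-estradiol alongside compound; nearly all actives have a fitted effect of over 25% in size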; also: potency is read from the fitted curve at half-maximal effect). Put shortly: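 Seeding, 24 h rest, compound transfer from DMSO, 17beta-estradiol addition, 21.5 h incubation, CellTiter-Fluor (30 min, 37 C), then ONE-Glo (30 min, room temperature): this sequence was run on BG1-Luc-4E2 reporter cells.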

Assay [6] is described as follows: qHTS assay to identify small molecule antagonists of the estrogen receptor alpha (ER-alpha) signaling pathway using the BG1 cell line - cell viability counter screen (AID 743081).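 Also: compound given together with 17beta-estradiol as the ER stimulus; nearly all actives have a fitted effect of over 45% in size.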 Also: potency is read from the fitted curve at half-maximal effect.
For a further assay, the target named is Aromatase (Homo sapiens) (UniProt P11511). Briefly: qHTS assay to identify aromatase inhibitors (AID 743083). Also: nearly all actives have a fitted effect of over 55% in size. Also: potency is read from the fitted curve at half-maximal effect.
The nature of assay [7]: qHTS assay to identify aromatase inhibitors - cell viability counter screen (AID 743084).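 Also: cells stimulated with testosterone during compound exposure; nearly all actives have a fitted effect of over 55% in size.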 Also: potency is read from the fitted curve at half-maximal effect.
For assay [8], the target named is Aryl hydrocarbon receptor (Homo sapiens) (UniProt P35869). Briefly: qHTS assay to identify small molecule that activate the aryl hydrocarbon receptor (AhR) signaling pathway (AID 743085).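 Also: HG2L7.5c1 human HepG2 liver cells with stably integrated DRE-driven firefly reporter; series mostly up to about 70 µM; nearly all actives have a fitted effect of over 15% in size.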 The gist of the method:
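Cell line HG2L7.5c1 (human hepatoma, 20× DRE-luc). Plated, 5 h 37C, compound/DMSO added, 24 h 37C. CellTiter-Fluor 30 min 37C → fluorescence; then ONE-Glo 30 min RT → luminescence.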

Assay [9] can be described thus: qHTS assay to identify small molecule that activate the aryl hydrocarbon receptor (AhR) signaling pathway - cell viability counter screen (AID 743086). Also: nearly all actives have a fitted effect of over 45% in size. Also: potency is read from the fitted curve at half-maximal effect. Put shortly: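 HepG2-AhR-luc (HG2L7.5c1) cells, 4000/well, were preincubated 5 h at 37C, exposed to compound in qHTS format for 24 hr at 37C, then given CellTiter-Fluor for 30 min; viability was read as fluorescence in the reporter wells.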

A short description of assay [10]: qHTS assay to identify small molecule antagonists of the peroxisome proliferator-activated receptor gamma (PPARg) signaling pathway - cell viability counter screen (AID 743194). Also: nearly all actives have a fitted effect of over 55% in size. Also: potency is read from the fitted curve at half-maximal effect. The gist of the method:
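PPARg-UAS-bla HEK293H cells were plated, rested 5 h at 37 C, then treated with compounds plus rosiglitazone (50 nM final) for 17 h at 37 C; viability was then read by CellTiter-Glo luminescence after 30 min at room temperature.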

A short description of assay [11]: qHTS assay for small molecule activators of the heat shock response signaling pathway (AID 743210; active = well fitted activation curve with a large enough effect in the signal ratio in the repeat runs, with a control signal flat, not every such curve was filed as active; the % refers to the signal ratio; also: series mostly up to about 63 µM). The gist of the method: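 HSE-bla HeLa cells (beta-lactamase reporter under heat shock response elements) were exposed to compounds for 5 h at 37 C, then loaded with LiveBLAzer B/G FRET substrate for 2.5 h at room temperature before fluorescence reading.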
Assay [12] is described as follows: qHTS assay to identify small molecule agonists of the peroxisome proliferator-activated receptor delta (PPARd) signaling pathway - cell viability counter screen (AID 743211). Also: nearly all actives have a fitted effect of over 55% in size. Also: potency is read from the fitted curve at half-maximal effect. Put shortly:
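HEK293H PPARd-bla, 3000 cells/well; 5 h preincubation 37C/5% CO2; cpd in DMSO, 17 h 37C; B/G FRET substrate 2 h RT; CellTiter-Glo 30 min RT, luminescence.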

Assay [13] relates to thyroid hormone receptor (rat, GH3 cells). In words: qHTS assay to identify small molecule agonists of the thyroid receptor (TR) signaling pathway (AID 743066; calls by dose curve).
Assay [14] concerns the target Estrogen receptor (Homo sapiens) (UniProt P03372). In words: qHTS assay to identify small molecule antagonists of the estrogen receptor alpha (ER-alpha) signaling pathway (AID 743069; active = well fitted curve in the direction sought with a large enough effect in the signal ratio in the repeat runs, not every such curve was filed as active; the % refers to the signal ratio). The gist of the method: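 HEK293 cells stably carrying an ER-alpha-UAS-bla beta-lactamase reporter were pre-cultured overnight in 2% charcoal-stripped FBS medium. Test compounds in DMSO were added together with 17beta-estradiol for 18 hr at 37C. Read-out was fluorescence after 2 hr with LiveBLAzer B/G FRET substrate at room temperature.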

Assay [15] has the same target. Briefly: qHTS assay to identify small molecule agonists of the estrogen receptor alpha (ER-alpha) signaling pathway using the BG1 cell line (AID 743079). Also: nearly all actives have a fitted effect of over 20% in size.
Assay [16] is described as follows: qHTS assay for small molecule activators of the heat shock response signaling pathway - cell viability counter screen (AID 743209). Also: potency is read from the fitted curve at half-maximal effect; nearly all actives have a fitted effect of over 50% in size. The gist of the method:
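Readout: CellTiter-Glo luminescence, 30 min at room temperature. System: HSE-bla HeLa cells, 1500/well, plated overnight. Treatment: compounds in DMSO, 5 h at 37 C.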

Assay [17] deals with Peroxisome proliferator-activated receptor gamma (Homo sapiens) (UniProt P37231). Briefly: qHTS assay to identify small molecule agonists of the peroxisome proliferator-activated receptor gamma (PPARg) signaling pathway (AID 743094; active = well fitted activation curve with a large enough effect in the signal ratio in the repeat runs, not every such curve was filed as active; the % refers to the signal ratio; also: potency is read from the fitted curve at half-maximal effect). Put shortly: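 Compounds dissolved in DMSO were added to PPARg UAS-bla HEK293H cells for 17 h at 37C, and reporter expression was quantified by fluorescence intensity after 1 h with LiveBLAzer B/G FRET substrate.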

“And” between values parts separate entries of the source, which are not always exact repeats. Equal values may be shown once. Inconclusive results are not listed. The source made the active and inactive calls. Unless noted, calls follow the shape of the dose curve; as a rule, active = well fitted curve in the direction sought with a large enough effect in the repeat runs; inconclusive = weak or mixed curves; inactive = no such curve, though single readings can be large; an effect the other way counts as inactive or inconclusive.

Peroxisome proliferator-activated receptor gamma (Homo sapiens), sequence (P37231 whole entry, looked up): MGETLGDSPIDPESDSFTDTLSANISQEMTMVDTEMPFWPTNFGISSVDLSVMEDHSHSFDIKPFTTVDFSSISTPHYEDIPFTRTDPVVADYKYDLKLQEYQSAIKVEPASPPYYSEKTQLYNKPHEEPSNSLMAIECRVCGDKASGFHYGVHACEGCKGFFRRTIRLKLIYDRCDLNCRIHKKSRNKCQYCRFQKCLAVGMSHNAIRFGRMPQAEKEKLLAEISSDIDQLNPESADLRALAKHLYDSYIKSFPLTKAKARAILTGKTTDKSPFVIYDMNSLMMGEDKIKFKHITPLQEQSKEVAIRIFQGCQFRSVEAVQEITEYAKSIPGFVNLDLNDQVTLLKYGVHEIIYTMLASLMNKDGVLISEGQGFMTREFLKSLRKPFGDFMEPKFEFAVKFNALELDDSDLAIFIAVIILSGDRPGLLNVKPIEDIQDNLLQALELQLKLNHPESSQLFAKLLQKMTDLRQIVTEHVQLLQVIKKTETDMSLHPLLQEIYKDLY
Aryl hydrocarbon receptor (Homo sapiens), sequence (P35869 whole entry, looked up): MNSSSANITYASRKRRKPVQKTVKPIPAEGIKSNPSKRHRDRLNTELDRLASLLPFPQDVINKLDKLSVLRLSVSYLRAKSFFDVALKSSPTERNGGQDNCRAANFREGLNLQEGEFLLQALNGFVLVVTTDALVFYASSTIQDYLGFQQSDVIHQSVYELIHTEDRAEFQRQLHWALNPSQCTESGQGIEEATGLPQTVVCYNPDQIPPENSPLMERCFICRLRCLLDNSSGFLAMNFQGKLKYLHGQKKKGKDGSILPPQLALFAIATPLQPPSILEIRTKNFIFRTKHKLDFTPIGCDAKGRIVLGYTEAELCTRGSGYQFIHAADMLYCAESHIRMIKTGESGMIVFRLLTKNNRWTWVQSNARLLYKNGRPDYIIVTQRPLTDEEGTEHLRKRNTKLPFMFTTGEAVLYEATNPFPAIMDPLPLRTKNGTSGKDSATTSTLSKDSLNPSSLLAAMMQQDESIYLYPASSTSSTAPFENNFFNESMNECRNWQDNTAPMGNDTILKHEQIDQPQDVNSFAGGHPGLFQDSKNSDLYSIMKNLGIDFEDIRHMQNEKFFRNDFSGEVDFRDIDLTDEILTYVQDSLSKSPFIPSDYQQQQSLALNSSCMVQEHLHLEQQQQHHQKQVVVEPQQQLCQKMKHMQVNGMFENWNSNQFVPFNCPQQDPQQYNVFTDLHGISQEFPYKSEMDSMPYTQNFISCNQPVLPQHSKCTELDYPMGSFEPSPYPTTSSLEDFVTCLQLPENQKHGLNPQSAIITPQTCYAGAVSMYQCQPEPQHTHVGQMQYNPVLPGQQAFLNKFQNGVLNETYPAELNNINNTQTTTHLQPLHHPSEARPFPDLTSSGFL
Aromatase (Homo sapiens), sequence (P11511 whole entry, looked up): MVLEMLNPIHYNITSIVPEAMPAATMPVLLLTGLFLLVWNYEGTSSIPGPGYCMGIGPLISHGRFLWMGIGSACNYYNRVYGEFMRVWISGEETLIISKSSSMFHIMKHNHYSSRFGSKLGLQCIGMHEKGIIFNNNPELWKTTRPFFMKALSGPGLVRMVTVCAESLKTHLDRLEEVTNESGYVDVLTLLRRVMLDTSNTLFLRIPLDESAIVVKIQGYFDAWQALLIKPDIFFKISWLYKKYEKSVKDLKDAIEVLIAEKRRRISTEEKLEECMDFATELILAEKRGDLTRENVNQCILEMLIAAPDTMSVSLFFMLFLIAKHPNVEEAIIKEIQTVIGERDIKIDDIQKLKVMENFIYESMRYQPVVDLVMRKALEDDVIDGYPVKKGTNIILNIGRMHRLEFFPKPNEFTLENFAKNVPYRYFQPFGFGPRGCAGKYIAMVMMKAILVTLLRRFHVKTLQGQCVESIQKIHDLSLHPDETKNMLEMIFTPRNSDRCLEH
Estrogen receptor (Homo sapiens), sequence (P03372 whole entry, looked up): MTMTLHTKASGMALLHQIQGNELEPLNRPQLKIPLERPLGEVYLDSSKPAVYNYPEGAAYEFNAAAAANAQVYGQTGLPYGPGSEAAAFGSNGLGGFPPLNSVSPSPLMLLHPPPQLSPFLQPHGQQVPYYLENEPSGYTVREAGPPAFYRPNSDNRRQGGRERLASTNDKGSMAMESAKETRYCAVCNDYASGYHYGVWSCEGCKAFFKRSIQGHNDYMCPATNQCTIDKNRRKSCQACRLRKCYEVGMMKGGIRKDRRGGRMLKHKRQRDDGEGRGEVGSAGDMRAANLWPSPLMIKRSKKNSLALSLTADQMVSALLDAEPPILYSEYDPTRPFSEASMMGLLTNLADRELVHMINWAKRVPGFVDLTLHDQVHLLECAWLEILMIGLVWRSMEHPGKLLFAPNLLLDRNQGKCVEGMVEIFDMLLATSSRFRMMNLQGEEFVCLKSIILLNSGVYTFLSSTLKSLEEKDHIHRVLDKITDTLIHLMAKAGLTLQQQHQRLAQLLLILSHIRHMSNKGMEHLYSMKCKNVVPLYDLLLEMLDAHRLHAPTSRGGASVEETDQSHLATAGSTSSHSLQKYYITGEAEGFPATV

`CO[C@H]1C[C@@H]2CC[C@@H](C)[C@@](O)(O2)C(=O)C(=O)N2CCCC[C@H]2C(=O)O[C@H]([C@H](C)C[C@@H]2CC[C@@H](O)[C@H](OC)C2)CC(=O)[C@H](C)C=C(C)[C@@H](O)[C@@H](OC)C(=O)[C@H](C)C[C@H](C)/C=C/C=CC=C1C`: the Potency in [1] was 15 µM (active) and 9.44 µM (active); in assay [2] it was 15 µM (active); in assay [3], 23.9 µM (active); in assay [5], 3.8 nM (active) and 7.5 nM (active); in assay [6] it was 23.7 µM (active) and 3.76 µM (active); in the assay with Aromatase (Homo sapiens), 2.11 µM (active). Besides, the Potency was 23.7 µM (active) and 26.6 µM (active) in [7]; 13.3 µM (active) and 26.6 µM (active) in assay [9]. Also, the Potency entry in assay [4] and in assay [8] was “inactive” each time.

For `CN1CC[C@H](c2c(O)cc(O)c3c(=O)cc(-c4ccccc4Cl)oc23)[C@H](O)C1`, the Potency was 0.211 µM (active) in [1], 0.15 µM (active) in assay [2] and 0.211 µM (active) in the assay with Aromatase (Homo sapiens). The Potency result in assay [10] and in assay [12] was “inactive” in each case. Also, in assay [11], the compound was called inactive.

Turning to `C/C=C/C1=C(C(=O)O)N2C(=O)[C@@H](NC(=O)[C@H](N)c3ccc(O)cc3)[C@H]2SC1`, the Potency entry in [1], in [13], in assay [14], in assay [3], in [4] and in [15] was “inactive” throughout. Also, the Potency entry (in assay [5]; in assay [6]; with Aromatase (Homo sapiens); in assay [7]; in assay [8]; in [9]) was “inactive” throughout.

As to `CN(C[C@@H](CC[N+]12CCC(C3CCCCC3)(CC1)CC2)c1ccc(Cl)c(Cl)c1)C(=O)c1cc(C(F)(F)F)cc(C(F)(F)F)c1`, the Potency in assay [1] is 21.7 µM (active); in assay [2] it was 27.3 µM (active); in assay [3] it was 49 µM (active); in the assay with Aromatase (Homo sapiens), 61.1 µM (active); in assay [7], 61.1 µM (active); in assay [9], 54.5 µM (active). For the same compound, the Potency in assay [10] is 54.9 µM (active); in [16], 24.5 µM (active); in assay [12] it was 17.4 µM (active). Moreover, the Potency entry in assay [8] was “inactive”.

`COc1cccc2c1[C@@H]1CN(CCCCn3c(=O)[nH]c4c(sc5ncc(-c6ccccc6)nc54)c3=O)C[C@@H]1CO2`: the Potency in assay [1] is 11.9 µM (active); in [2] it was 10.6 µM (active); in [7], 26.6 µM (active). Moreover, the Potency entry in assay [4] was “inactive”.

In the case of `CON=C1C[C@]2(C[C@@H]3C[C@@H](C/C=C(\C)C[C@@H](C)/C=C/C=C4\CO[C@@H]5[C@H](O)C(C)=C[C@@H](C(=O)O3)[C@]45O)O2)O[C@H](/C(C)=C/C(C)C)[C@H]1C`, the Potency in assay [1] was 5.31 µM (active); in assay [2] it was 3.76 µM (active) and 5.31 µM (active); in assay [3], 6.01 µM (active) and 23.9 µM (active). Also, the Potency result (with Aromatase (Homo sapiens); in assay [7]; in assay [8]; in [9]) was “inactive” each time.

As for `COc1cccc(-c2ccc(/C=C\CN3CCCCCC3)cc2Cl)c1`, the Potency was 21.6 µM (active) in assay [1]; 21.6 µM (active) in assay [2]; 60.9 µM (active) with Aromatase (Homo sapiens); 43.4 µM (active) in assay [10]; 48.7 µM (active) in assay [12]. Moreover, the Potency result in [14], in assay [3], in [4], in [6], in assay [8] and in assay [9] was “inactive” throughout. Also, the Potency result in assay [17] is “inactive”.

In the case of `Cc1cc(CC(C)CC(C)(C)C)n(O)c(=O)c1` (centres undefined) (tested in a mixture with another compound), the figures for the Potency (in assay [1]; in assay [2]; with Aromatase (Homo sapiens)) were 29.8 µM (active), 21.1 µM (active) and 13.3 µM (active), respectively. In addition, the Potency entry in [6], in assay [8], in [9] and in [17] was “inactive” each time.

In the case of `N#Cc1nc(Cl)c(Cl)c(Cl)c1Cl`, the Potency in assay [1] is 2.43 µM (active); in [2], 1.72 µM (active); with Aromatase (Homo sapiens) it was 4.86 µM (active); in assay [7], 7.7 µM (active); in assay [9], 54.5 µM (active); in assay [10] it was 4.36 µM (active). Besides, the Potency in assay [16] was 2.19 µM (active); in [12], 7.76 µM (active). Further, the Potency entry in assay [6] and in assay [8] was “inactive” throughout.

With `COc1cc(NS(C)(=O)=O)ccc1Nc1c2ccccc2nc2ccccc12`, the Potency in [1] was 0.188 µM (active); in assay [2], 0.596 µM (active); in the assay with Aromatase (Homo sapiens), 26.6 µM (active); in [9], 13.3 µM (active); in [17] it was 21.3 µM (active). Moreover, the Potency entry in assay [3] was “inactive”.

These data come from PubChem BioAssay (Tox21).
